Source: PubChem
Pf apPOL block = Pf-apPOL DNA polymerase inhibition; Recombinant Pf-apPOL, molecular beacon fluorescence, 1.5 h; inhibition, % at 10 µM; actives 0.25% (n = 210,000); AID 1794808
mHTT-CaM PPI inh = mHTT-calmodulin interaction abrogation; AlphaScreen His-mHTT/GST-CaM binding, luminescence; inhibition, % at 15 µM; actives 3.6% (n = 190,000);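 note: 0% = both proteins with DMSO and 100% = one protein alone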
Active calls of the source: *; i = inactive; x = no result shown; ! = not confirmed by another sample. In the library only some 3.6% were active in any assay of this set; here they are far more common. Cut-off read from the data, not from the text of the source: active = inhibition above about 50%; inactive = the rest.

SMILES | Pf apPOL block | mHTT-CaM PPI inh
N#Cc1c(SCC(=O)Nc2nccs2)sc2c(O)cc(=O)[nH]c12 | x | 51*
O=C(CN1C(=O)CC(c2ccccc2)=Nc2cccnc21)Nc1ccc2c(c1)CCC2 | 3 | -8
Cc1ccc(C)c(C(Nc2ccccn2)c2ccc3cccnc3c2O)c1 (centres undefined) | 4 | 97*
COc1ccccc1-c1noc(C2CCCN2C(=O)Nc2ccc(C)cc2Cl)n1 (centres undefined) | -2 | 2
CC1(C)CC(CCN(Cc2ccccc2)C(=O)c2ccco2)(c2ccccc2)CCO1 (centres undefined) | -1 | 26
CN1CCc2nc(NC(=O)c3cc4ccccc4o3)sc2C1 | -5 | -10
CCN(CC)S(=O)(=O)c1ccc(-c2csc(=Nc3ccc(F)cc3)n2CCCO)cc1 | -2 | 51*
O=c1[nH]nc(C[N+](=O)[O-])c2ccccc12 | -7 | -5
NNc1ncnc2sc3c(c12)CCN(Cc1ccccc1)C3 | 0 | 90*
COCCc1noc(COC2CCN(C(=O)NC3CCCC3)CC2)n1 | -8 | -4
COc1cc(C2Nc3ccccc3NC3=C2C(=O)CC(c2cccs2)C3)cc(Cl)c1O (centres undefined) | -4 | 13
Cc1nn(Cc2ccccc2Cl)c(C)c1NC(=O)c1noc2c1CCCCC2 | -6 | 15
CN(C)c1ccc(-c2nc(-c3ccc(=O)n(C)c3)no2)cc1 | 5 | 9
CCC(C)NC(=O)c1cnn2c(C)c(Cc3cccc(Br)c3)c(C)nc12 (centres undefined) | -4 | 74*
Cc1ccc(NC2(c3ccccc3)C(=O)c3ccccc3C2=O)cc1 | -8 | 46
COc1ccccc1NC(=O)c1c(NCc2cccnc2)sc2c1CCCCC2 | -19 | 80*
COc1cccc(NC(=O)N2CCc3c(nc4cc(-c5ccccc5Cl)[nH]n4c3=O)C2)c1 | 0 | 51*
Cc1cccc2c3c([nH]c12)CCC(NC(=O)CC(C)C)C3 (centres undefined) | -4 | 47
Cc1cc(-n2ccnc(SCC(=O)NCCC(C)C)c2=O)ccc1Br | 15 | 0
COC(=O)CNC(=O)N1CCC2(CC1)Nc1ccccc1-n1cccc12 | 0 | 47
COC(=O)c1ccc(NC(=O)C(=O)NCCc2c[nH]c3ccccc23)cc1 | -3 | 11
CS(=O)(=O)N1CCc2ccc(C(=O)NC3CC3)cc21 | -2 | -3
CC(C)C1C(=O)N(Cc2cn(Cc3ccco3)nn2)CCS(=O)(=O)N1Cc1ccc(-c2cccc(N(C)C)c2)cc1 (centres undefined) | -4 | 65*
CC(=O)Nc1cccc(N2CC(C(=O)Nc3cccc(Cl)c3C)CC2=O)c1 (centres undefined) | -8 | -3
Cc1nnc(NC(=O)CSc2nnc(C3COc4ccccc4O3)o2)s1 (centres undefined) | 8 | -16
SMILES | Pf apPOL block | mHTT-CaM PPI inh
O=[N+]([O-])c1ccc(Nc2ccc(Cl)c(Cl)c2)nc1 | -1 | -5
COc1ccc2c(c1[N+](=O)[O-])CCC/C2=N\OC(=O)c1cc(F)c(F)cc1Cl | 4 | i
COc1ccc(OC)c(N2CCN(Cc3cccc(C)c3)C(C)C2=O)c1 (centres undefined) | 1 | 62*
CCOc1ccccc1C1C(C#N)=C(C)NC2=C1C(=O)CC(c1ccc(Cl)cc1)C2 (centres undefined) | 1 | 52*
COc1cc(OC)c2ccc(=O)oc2c1C(CCN1CCCCC1)c1ccc(N(C)C)cc1 (centres undefined) | -12 | 42
O=c1[nH]c(CNC2CC2)nc2sc3c(c12)CCN(Cc1ccccc1)C3 | 3 | 28
Fc1cccc(CNc2cc(-n3cccn3)ncn2)c1 | -4 | -8
CCCC(=O)Nc1ccccc1NC(=O)Cc1ccccc1[N+](=O)[O-] | 2 | -3
CC(=O)N1N=C(c2ccc(Br)cc2)CC1c1ccc(N(C)C)cc1 (centres undefined) | -10 | 74*
Cn1c(SCC(=O)Nc2ccccc2)nnc1-c1ccc2ccccc2c1 | -12 | x
O=C1Nc2ccc(Br)cc2C(c2ccccc2Cl)C1N1CCCCC1 (centres undefined) | -7 | 80*
Cc1cc2c(c(=O)[nH]1)C(=O)O/C2=C/c1cn[nH]c1-c1cccs1 | x | 64*
COc1cccc(-c2nc(C3CCN(C(=O)c4cccc(C(F)(F)F)c4)CC3)no2)c1 | -2 | 33
COc1ccc(CCNS(=O)(=O)c2c(C)[nH]c(=O)[nH]c2=O)cc1OC | 0 | -3
COc1ccccc1NC(=O)CN1CCN(Cc2nc3ccccc3n2C)CC1 | -12 | -11
CC(=O)N(C)CC1C(C)C=C(C)CC1C (centres undefined) | -2 | 8
O=C(C[n+]1cc(Br)cc2ccccc21)c1ccccc1 | 1 | 60*
O=C(CN1CCOCC1)N1N=C(c2ccccc2)CC1c1ccc(Cl)cc1 (centres undefined) | -3 | 39
CCOC(=O)CNC(=O)C1CCCc2c1[nH]c1ccc(Cl)cc21 (centres undefined) | 1 | 100*
